Unmarked numbers belong to inactive results. No rule for the calls is given here.

The target in the test is Lethal factor (Bacillus anthracis) (UniProt P15917). Kind of test: Bacillus anthracis lethal factor inhibition, microsphere flow cytometry protease assay, validation at 10 µM (AID 588461). Conditions: multiplex microsphere protease cleavage assay, stronger effect = higher value. Background: Flow cytometry measures light scatter and fluorescence of single cells or particles in a stream.
Sequence of Lethal factor (Bacillus anthracis) (P15917 whole entry, looked up): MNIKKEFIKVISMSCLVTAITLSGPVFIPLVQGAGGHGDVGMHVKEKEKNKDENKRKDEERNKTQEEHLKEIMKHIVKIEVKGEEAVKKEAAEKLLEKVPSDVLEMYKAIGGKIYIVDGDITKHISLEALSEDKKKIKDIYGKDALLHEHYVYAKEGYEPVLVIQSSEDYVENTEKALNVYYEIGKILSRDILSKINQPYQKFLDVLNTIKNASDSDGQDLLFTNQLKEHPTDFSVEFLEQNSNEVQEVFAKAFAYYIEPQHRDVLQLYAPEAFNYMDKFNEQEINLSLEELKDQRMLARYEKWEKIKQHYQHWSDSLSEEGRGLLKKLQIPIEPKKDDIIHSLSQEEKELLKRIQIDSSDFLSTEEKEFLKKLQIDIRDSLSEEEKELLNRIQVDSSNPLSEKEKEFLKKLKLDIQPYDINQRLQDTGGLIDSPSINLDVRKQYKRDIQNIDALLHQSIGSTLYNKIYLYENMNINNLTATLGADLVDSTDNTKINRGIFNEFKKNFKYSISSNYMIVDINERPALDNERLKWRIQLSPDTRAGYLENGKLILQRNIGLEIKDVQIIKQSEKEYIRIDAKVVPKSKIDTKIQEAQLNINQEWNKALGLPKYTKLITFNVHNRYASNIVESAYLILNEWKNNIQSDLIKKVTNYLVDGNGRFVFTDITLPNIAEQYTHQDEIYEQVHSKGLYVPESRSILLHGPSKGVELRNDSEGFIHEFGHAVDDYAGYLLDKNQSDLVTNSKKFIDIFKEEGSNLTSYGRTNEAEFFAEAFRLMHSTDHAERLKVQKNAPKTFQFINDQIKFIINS
`Cn1cc(CN2CCCC(CO)(Cc3cccc(Cl)c3)C2)cn1` (centres undefined): the inhibition was -5.4%.
Turning to `O=C1CC(c2ccc(F)cc2)Cc2nc(NCC3CCCO3)ncc21` (centres undefined), the inhibition was -6.1%.
For `O=c1oc2c(CN3CCN(CCO)CC3)c(O)ccc2cc1-c1ccccn1` the value was -4.2%; for `CC(=O)OC(C)C[N+](C)(C)C` (centres undefined), -5.8%; for `O=C(O)/C=C/c1cnc[nH]1`, -0.5%.
For `COc1ccc(CCn2c(C)nc3c(c(=O)c4ccccc4n3C)c2=O)cc1` the value was 5.5%; for `COc1cc2cc(C)nc(Cc3cccc4ccccc34)c2cc1OC`, 3.2%; for `NS(=O)(=O)c1cc(C2(O)NC(=O)c3ccccc32)ccc1Cl` (centres undefined), -7.1%.
As for `O=c1c2ccccc2nc2n1CCCN2`, the inhibition is -7.9%.

By inhibition is commonly meant the drop in the measured response relative to a control, in per cent.
